# What was measured:
# Assay type in all cases: functional
# [1] = target: Solute carrier family 2, facilitated glucose transporter member 1 (Homo sapiens) (UniProt P11166); test: ST_JUDE_LEISH: Cytotoxicity at 2uM final concentration against transgenic Leishmania Mexicana promastigotes LmGLUT1 that are glucose transport deficient and complemented with the human glucose transporter GLUT1. Activity is measured by DNA content using SYBR green in vitro
# [2] = target: Hexose transporter 1 (Plasmodium falciparum) (UniProt O97467); test: ST_JUDE_LEISH: Cytotoxicity at 2uM final concentration against transgenic Leishmania Mexicana promastigotes LmPfHT that are glucose transport deficient and complemented with the Plasmodium falciparum hexose transporter. Activity is measured by DNA content using SYBR green in vitro
# [3] = target: Glucose transporter (Leishmania mexicana) (UniProt O61059); test: ST_JUDE_LEISH: Cytotoxicity at 2uM final concentration against transgenic Leishmania Mexicana promastigotes LmGT2 that are glucose transport deficient and complemented with the L. Mexicana glucose transporter 2. Activity is measured by DNA content using SYBR green in vitro
# Chain of Solute carrier family 2, facilitated glucose transporter member 1 (Homo sapiens) (P11166 whole entry): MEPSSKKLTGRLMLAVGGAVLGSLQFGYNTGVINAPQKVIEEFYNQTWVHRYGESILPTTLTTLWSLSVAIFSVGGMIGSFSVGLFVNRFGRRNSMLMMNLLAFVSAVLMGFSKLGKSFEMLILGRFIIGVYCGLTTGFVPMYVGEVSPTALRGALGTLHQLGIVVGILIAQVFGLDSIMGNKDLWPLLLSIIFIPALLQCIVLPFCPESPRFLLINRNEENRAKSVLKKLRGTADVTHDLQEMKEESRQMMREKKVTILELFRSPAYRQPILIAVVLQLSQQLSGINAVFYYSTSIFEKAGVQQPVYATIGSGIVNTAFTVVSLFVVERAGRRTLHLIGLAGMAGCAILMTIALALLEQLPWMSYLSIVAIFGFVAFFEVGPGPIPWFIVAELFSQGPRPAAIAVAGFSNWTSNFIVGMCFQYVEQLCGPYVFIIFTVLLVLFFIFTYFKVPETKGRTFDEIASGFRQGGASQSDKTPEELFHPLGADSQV
SMILES,inhibition [1] [%],inhibition [2] [%],inhibition [3] [%]
Cc1cc2c(cc1Cl)N(C(=O)Nc1cc(F)cc(-c3cncnc3)c1)CC2,9.04,5,2.7
CCC(C)NCCC(c1ccccc1)c1ccccc1O (stereo unspecified),5.11,4.69,4.41
COc1ccc2ncc(F)c(CCN3C[C@H](CNCc4cc(F)c5c(c4)NC(=O)CO5)[C@H](O)C3)c2n1,3.52,4.83,0.92
CN(Cc1cccc(C#N)c1)C1CCN(c2cc(NC(=O)c3cccc(F)c3)ccn2)CC1,3.81,5.32,4.33
FC(F)(F)c1ccc2[nH]ccc(=NN=Cc3cccc(Cl)c3)c2c1,1.05,-0.16,-3.89
CC(C)(C)CC(C)(C)c1ccc(O)c(C(=O)Nc2cccc([N+](=O)[O-])c2)c1,1.48,2.51,1.44
COc1ccc(NC(=O)CCNc2cc(C)nc(NCc3cccc(C)c3)n2)cc1,-0.09,0.43,-1.14
Cc1ccc2nc(C)cc(N/N=C/c3ccc([N+](=O)[O-])cc3)c2c1,104,101,104
CNS(=O)(=O)Cc1ccc(Nc2nccc(Nc3cccc4c3cnn4C(=O)Nc3ccccc3)n2)cc1,4.38,3.98,3.72
Oc1ccc(CCCNc2nc(NCc3cccc4ccccc34)nc(NC3CCNCC3)n2)cc1,-0.36,3.07,2
O=C(Cn1c(CCc2cccc(F)c2F)nc(=O)c2ccccc21)N(CCCN1CCCC1)Cc1ccc(-c2ccc(C(F)(F)F)cc2)cc1,8.01,7.63,9.22
O=C1CC(C(=O)Nc2cccc(-c3cccc(-c4nc5ccccc5[nH]4)c3)c2)c2ccccc2N1 (stereo unspecified),7.77,6.55,0.51
O=S(=O)(c1cccc(Br)c1)N1CCCCC(c2ccc(C(F)(F)F)cc2)=N1,1.84,3.68,2.2
CCc1cn2c3c(cc(C(=O)N[C@@H](Cc4ccccc4)[C@H](O)CNCCOC)cc13)N(C)S(=O)(=O)CC2,5.11,2.43,3.91
COc1cc2nccc(Nc3ccc(Oc4ccccc4)cc3)c2cc1OC,3.01,9.3,4.02
Nc1nonc1-c1nc2c(-c3cccc(Cl)c3)nccc2n1CCCNC(=O)Cc1ccc(Cl)cc1,0.7,0.77,0.42

SMILES,inhibition [1] [%],inhibition [2] [%],inhibition [3] [%]
COCc1cc(C)nc2sc(C(=O)Nc3cc(C(C)(C)C)ccc3O)c(N)c12,3.32,2.62,-0.92
O=C(NC(Nc1ccc([N+](=O)[O-])cc1)C(Cl)(Cl)Cl)c1cccc(Cl)c1 (stereo unspecified),4.07,3.95,3.37
N=C(N)Nc1nc(-c2cccc(NC(=O)NCc3ccc(OC(F)(F)F)cc3)c2)cs1,1.51,0.95,0.07
COc1ccc(CNc2nc(NCc3ccc(C(F)(F)F)cc3)c3cc(OC)c(OC)cc3n2)cc1OC,20.1,19.9,14.3
O=c1[nH]c2c(cc1CNC1CCCCC1)c(-c1ccc(F)cc1)nn2-c1ccccc1,-1.4,-1.47,0.4
O=C(NCCCCN1CCCC2c3cccc(O)c3CCC21)c1ccc(-c2ccccc2)cc1 (stereo unspecified),0.9,-0.26,-0.23
O=C(Nc1cccc(-c2cccc(-c3nc4cc(C(F)(F)F)ccc4[nH]3)c2)c1)c1ccc(=O)[nH]n1,10.7,9.47,9.62
Cc1sc(N2CCN(C)CC2)nc1C(=O)Nc1ccc(F)cc1C(F)(F)F,4.38,2.2,3.75
COc1cc2c(Nc3cccc(NC(=O)c4ccccc4)c3)ncnc2cc1OCCCN1CCOCC1,0.63,2.08,0.27
O=C1C(c2ccccc2)=C(Nc2cccc(OC(F)(F)C(F)F)c2)c2ccccc21,5.8,4.03,1.33
CC(Cc1ccc(CN(CC(N)=O)Cc2ccc(CC(C)NCCc3cccc(Cl)c3)cc2)cc1)NCCc1cccc(Cl)c1 (stereo unspecified),3.67,-0.2,7.2
CN(C)c1ccc(CN2CCC(CNC(=O)c3cc(-c4ccccc4F)cs3)C2)cc1 (stereo unspecified),1.96,1.98,2.12
O=C(N[C@@H](Cc1ccccc1)C(=O)O)c1cc(-c2ccc(F)cc2)no1.O=C(N[C@@H](Cc1ccccc1)C(=O)O)c1conc1-c1ccc(F)cc1,9.87,6.76,6.74
O=C(/C=C/c1ccc(Cl)c(Cl)c1)N1CCC(CCN2CCC(c3c[nH]c4cnccc34)CC2)CC1,16,11.9,5.81
c1ccc(-c2nc(NC3CCCCC3)cc(C3CC3)n2)nc1,1.84,1.91,1.62
O=C(NCCCN1CCN(c2cccc(Cl)c2)CC1)c1ccc(-c2nc3cc(Cl)c(Cl)cc3[nH]2)c(F)c1,3.57,1.4,1.68
